# According to publication PMC7862700, “An all-to-all approach to the identification of sequence-specific readers for epigenetic DNA modifications on cytosine”:
# Assays:
# Assay in all cases: DAPPL (digital affinity profiling via proximity ligation, sequencing); 10 mM Tris-HCl pH 7.5, 50 mM NaCl, 1 mM DTT, 4% glycerol, room temperature, 30 min; GST-TFs on glutathione beads, 16-mer random dsDNA library, 0.1% formaldehyde crosslink after washing; high values mean tight binding
# Conditions in all cases: protein: recombinant; tags: N-terminal GST; dsDNA, one strand shown
# ETV1 = ETV1 (Homo sapiens, UniProt P50549 1-477)
# Chain of ETV1 (P50549 whole entry, the tested form may be a part): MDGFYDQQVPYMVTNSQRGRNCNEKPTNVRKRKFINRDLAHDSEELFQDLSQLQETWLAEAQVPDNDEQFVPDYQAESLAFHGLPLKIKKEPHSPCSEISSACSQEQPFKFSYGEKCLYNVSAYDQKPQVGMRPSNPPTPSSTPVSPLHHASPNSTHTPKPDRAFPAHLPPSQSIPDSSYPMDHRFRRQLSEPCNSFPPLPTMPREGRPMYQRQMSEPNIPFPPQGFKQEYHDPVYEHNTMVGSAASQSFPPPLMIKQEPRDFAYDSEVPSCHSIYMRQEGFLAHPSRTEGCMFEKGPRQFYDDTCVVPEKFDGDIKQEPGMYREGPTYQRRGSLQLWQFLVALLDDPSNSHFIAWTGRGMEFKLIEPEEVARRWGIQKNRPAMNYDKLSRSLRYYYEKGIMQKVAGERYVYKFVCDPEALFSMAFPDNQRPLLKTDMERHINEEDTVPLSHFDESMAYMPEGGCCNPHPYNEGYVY
# Method in brief: (§1)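 Pools of DNA-barcoded human transcription factors, expressed in yeast as GST fusions on glutathione beads and combined with a tag-only sample, were incubated with 200 nmole of a 16-mer random double-stranded DNA library. Incubation took 30 min at room temperature in Tris/NaCl/DTT/glycerol buffer and was followed by washing, 0.1% formaldehyde crosslinking, proximity ligation (BsaI/T4 ligase, 1 h, 37 °C), PCR amplification and sequencing on an Illumina NextSeq500. Binding signal is the ratio of a hexamer's read frequency for a factor to its frequency for the tag-only sample.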
# ERF = biological target: T1, ERF (Homo sapiens, UniProt P50548 1-548)
# T1 sequence: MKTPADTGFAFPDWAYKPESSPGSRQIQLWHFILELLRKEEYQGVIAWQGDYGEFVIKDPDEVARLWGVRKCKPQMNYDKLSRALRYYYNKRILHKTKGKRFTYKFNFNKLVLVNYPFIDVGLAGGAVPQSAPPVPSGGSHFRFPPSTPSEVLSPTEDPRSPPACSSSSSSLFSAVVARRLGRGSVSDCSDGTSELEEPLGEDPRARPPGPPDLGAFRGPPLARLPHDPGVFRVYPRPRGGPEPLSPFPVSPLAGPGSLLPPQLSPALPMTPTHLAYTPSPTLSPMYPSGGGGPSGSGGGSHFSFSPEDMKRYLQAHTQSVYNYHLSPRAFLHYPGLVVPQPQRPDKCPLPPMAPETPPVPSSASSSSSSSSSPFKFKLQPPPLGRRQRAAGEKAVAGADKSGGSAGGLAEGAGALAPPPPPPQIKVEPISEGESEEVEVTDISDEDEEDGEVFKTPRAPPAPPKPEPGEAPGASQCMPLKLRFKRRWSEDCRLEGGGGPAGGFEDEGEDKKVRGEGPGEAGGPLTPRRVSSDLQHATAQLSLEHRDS
# Method in brief: as §1
# ETV3L = biological target: T2, ETV3L (Homo sapiens, UniProt Q6ZN32 1-361)
# T2 sequence: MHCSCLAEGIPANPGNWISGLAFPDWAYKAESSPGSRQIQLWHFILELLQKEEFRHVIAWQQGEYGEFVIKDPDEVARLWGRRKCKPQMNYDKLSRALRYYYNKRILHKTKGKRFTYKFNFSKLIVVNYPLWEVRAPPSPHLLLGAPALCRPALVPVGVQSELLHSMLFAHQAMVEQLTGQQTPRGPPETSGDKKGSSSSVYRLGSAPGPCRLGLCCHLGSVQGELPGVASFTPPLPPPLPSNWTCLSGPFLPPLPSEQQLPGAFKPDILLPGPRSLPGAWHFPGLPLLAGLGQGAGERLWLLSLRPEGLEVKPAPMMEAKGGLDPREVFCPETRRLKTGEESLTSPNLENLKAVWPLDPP
# Method in brief: as §1
# ETS2 = biological target: T3, ETS2 (Homo sapiens, UniProt P15036 1-469)
# T3 sequence: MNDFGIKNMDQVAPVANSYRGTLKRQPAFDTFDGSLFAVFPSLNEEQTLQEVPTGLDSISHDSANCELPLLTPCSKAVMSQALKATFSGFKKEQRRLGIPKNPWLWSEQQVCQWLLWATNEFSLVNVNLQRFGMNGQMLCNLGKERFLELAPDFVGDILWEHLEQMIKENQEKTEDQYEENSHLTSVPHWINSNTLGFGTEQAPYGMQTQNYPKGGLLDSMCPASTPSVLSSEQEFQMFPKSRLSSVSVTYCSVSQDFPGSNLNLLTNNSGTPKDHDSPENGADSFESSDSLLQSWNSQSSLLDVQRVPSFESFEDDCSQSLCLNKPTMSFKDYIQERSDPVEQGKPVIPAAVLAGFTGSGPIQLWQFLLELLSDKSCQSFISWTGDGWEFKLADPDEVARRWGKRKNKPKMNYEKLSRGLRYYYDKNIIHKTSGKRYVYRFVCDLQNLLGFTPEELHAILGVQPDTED
# Method in brief: as §1
# SPDEF = biological target: T4, SPDEF (Homo sapiens, UniProt O95238 1-335)
# T4 sequence: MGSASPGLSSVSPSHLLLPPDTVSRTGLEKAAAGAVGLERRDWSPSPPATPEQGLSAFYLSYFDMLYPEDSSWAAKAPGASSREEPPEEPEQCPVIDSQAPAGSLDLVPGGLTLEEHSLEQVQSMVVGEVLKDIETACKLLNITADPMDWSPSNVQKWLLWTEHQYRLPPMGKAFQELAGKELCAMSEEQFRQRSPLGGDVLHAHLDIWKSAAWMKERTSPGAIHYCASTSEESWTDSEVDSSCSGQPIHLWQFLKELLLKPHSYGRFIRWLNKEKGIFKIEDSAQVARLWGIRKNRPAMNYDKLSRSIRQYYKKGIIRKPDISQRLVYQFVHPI
# Method in brief: as §1
# ETV7 = biological target: T5, ETV7 (Homo sapiens, UniProt Q9Y603 1-341)
# T5 sequence: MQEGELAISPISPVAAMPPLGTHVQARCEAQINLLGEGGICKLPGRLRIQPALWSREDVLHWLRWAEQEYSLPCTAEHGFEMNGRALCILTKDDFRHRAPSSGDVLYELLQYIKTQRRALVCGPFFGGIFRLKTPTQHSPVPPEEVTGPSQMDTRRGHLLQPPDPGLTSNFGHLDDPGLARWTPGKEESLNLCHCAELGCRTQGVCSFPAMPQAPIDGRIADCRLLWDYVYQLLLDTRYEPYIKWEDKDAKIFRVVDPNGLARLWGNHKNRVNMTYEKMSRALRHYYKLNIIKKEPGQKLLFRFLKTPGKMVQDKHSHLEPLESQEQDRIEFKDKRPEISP
# Method in brief: as §1
# ELF5 = biological target: T6, ELF5 (Homo sapiens, UniProt Q9UKW6-2 1-255)
# T6 sequence: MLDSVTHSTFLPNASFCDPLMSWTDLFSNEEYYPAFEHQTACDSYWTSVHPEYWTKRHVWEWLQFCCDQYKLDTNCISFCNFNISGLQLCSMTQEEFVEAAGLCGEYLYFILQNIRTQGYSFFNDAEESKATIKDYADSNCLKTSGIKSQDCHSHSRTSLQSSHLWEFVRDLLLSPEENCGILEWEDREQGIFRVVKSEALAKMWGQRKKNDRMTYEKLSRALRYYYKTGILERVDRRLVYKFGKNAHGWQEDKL
# Method in brief: as §1
# ETV3 = biological target: T7, ETV3 (Homo sapiens, UniProt P41162-2 1-143)
# T7 sequence: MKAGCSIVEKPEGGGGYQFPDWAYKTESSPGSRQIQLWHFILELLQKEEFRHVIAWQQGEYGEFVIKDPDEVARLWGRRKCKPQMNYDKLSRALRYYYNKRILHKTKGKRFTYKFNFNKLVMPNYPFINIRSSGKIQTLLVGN
# Method in brief: as §1
# ETV6 = ETV6 (Homo sapiens, UniProt P41212 1-452)
# Chain of ETV6 (P41212 whole entry): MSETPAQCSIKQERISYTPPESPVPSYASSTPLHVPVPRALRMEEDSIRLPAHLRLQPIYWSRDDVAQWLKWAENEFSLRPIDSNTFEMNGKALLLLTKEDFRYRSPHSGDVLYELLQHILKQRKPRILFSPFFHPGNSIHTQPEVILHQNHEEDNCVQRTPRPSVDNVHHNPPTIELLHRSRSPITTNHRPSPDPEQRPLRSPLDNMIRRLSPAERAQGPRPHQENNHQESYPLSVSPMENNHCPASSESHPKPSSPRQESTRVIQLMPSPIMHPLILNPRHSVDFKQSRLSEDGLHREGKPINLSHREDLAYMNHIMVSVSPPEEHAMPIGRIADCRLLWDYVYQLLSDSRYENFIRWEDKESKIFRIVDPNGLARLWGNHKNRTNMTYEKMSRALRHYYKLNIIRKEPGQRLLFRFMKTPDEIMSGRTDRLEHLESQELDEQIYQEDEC
# Method in brief: as §1
sequence,measurement,setting,value
TTCACT,binding signal,ETV1,"1.33 fold enrichment (6-mer frequency, TF over GST control)"
same,binding signal,ERF,"1.42 fold enrichment (6-mer frequency, TF over GST control)"
same,binding signal,ETV3L,"1.4 fold enrichment (6-mer frequency, TF over GST control)"
same,binding signal,ETS2,"1.41 fold enrichment (6-mer frequency, TF over GST control)"
same,binding signal,SPDEF,"1.32 fold enrichment (6-mer frequency, TF over GST control)"
same,binding signal,ETV7,"1.36 fold enrichment (6-mer frequency, TF over GST control)"
same,binding signal,ELF5,"1.32 fold enrichment (6-mer frequency, TF over GST control)"
same,binding signal,ETV3,"1.3 fold enrichment (6-mer frequency, TF over GST control)"
same,binding signal,ETV6,"1.23 fold enrichment (6-mer frequency, TF over GST control)"
